D1 antag: antagonists of human D1 dopamine receptor; P21728; HEK293 TREx D1 cells, calcium flux, dopamine EC80; hits give low values; activity change, negative = inhibition, % at 10 µM; 360,000 compounds, 3.2% hits; in the data active means activity change below about -30%
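Tetracycline-induced HEK293 Trex D1 cells, force-coupled to calcium, dye-loaded; compounds added and read 180 s, then EC80 dopamine added and calcium flux tracked kinetically another 180 s.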
D3 ag: D3 dopamine receptor (human) agonism; 410,000 compounds, 0.58% hits; AID 652048; max activation, %; P35462; D3R DiscoveRx beta-arrestin cells, luminescence, 90 min; in the data active means max activation above about 30%
Target sequence (P35462 whole entry, looked up): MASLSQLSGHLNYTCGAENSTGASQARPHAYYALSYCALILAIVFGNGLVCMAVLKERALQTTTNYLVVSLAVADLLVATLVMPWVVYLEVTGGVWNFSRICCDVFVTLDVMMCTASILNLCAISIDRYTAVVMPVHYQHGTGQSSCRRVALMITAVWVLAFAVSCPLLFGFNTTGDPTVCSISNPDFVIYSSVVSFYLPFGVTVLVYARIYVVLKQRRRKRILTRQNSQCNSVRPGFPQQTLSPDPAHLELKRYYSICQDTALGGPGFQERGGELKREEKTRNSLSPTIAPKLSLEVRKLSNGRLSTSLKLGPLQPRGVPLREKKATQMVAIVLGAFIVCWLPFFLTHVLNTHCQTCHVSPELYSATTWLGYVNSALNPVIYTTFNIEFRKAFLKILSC
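Agonist-mode cell screen: cells plated at 1500/well and incubated overnight at 37 °C, then exposed to library compounds for 90 min at 37 °C. Detection reagent was added for 30–60 min at room temperature, and luminescence was read.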
D1 ag: human D1 receptor agonism; P21728; HEK293 T-REx D1 cells, calcium flux, agonist mode; activation, % at 2 µM; 360,000 compounds, 1% hits; AID 504660; in the data active means activation above about 30%
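Agonism was scored from calcium flux recorded over 180 s (1 read/s) after pintool compound addition, following a 10-cycle baseline. Cells were inducible force-coupled HEK293 TREx D1, plated overnight at 30 C and loaded with no-wash calcium dye.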
D3 antag: blocks the human D3 dopamine receptor | P35462 | D3R cells, DiscoveRx beta-arrestin luminescence, antagonist mode; hits give low values | max response, negative = inhibition, % | 360,000 compounds, 2.5% hits | AID 652054; in the data active means max response below about -50%; inconclusive means no clear call, values can overlap the other calls
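Cells plated overnight at 1500 cells/well, then exposed to library compounds with dopamine controls for 90 minutes at 37 degrees C. DiscoveRx reagent added for 30–60 minutes at room temperature; luminescence read, quantitative HTS format.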
D1 PAM: human D1 dopamine receptor positive modulation; P21728; HEK293 TREx D1 cells, calcium flux, dopamine EC20 potentiation; potentiation, % at 10 µM; 360,000 compounds, 0.036% hits; AID 504651; in the data active means potentiation above about 30%
Of the large screens only hits and unclear results are named; the others gave an inactive call; ! = not confirmed by another sample. Sampled rows, rich in hits. Any-hit rate of the full collection: about 6.1%.

O=C(CCC(=O)Nc1cc(C(F)(F)F)ccc1Cl)N/N=C\c1cc([N+](=O)[O-])ccc1O	D3 antag -70
COc1ccccc1CNC(=O)c1ccc2c(=O)n3c(nc2c1)CCCCC3	none
Cc1c(-n2c(O)c(C3=c4ccccc4=NC3=O)sc2=O)c(=O)n(-c2ccccc2)n1C	none
CCOC(=O)CN1C(=O)c2cccnc2Oc2ccccc21	none (no result: D3 antag)
CCOc1cc(S(=O)(=O)Nc2ncn[nH]2)ccc1Br	D1 antag -52
COc1ccc(-c2nc(CNS(=O)(=O)c3ccc(C)cc3)cs2)cc1	none (no result: D3 antag)
COc1ccc2c(C)cc(C)nc2n1	D1 antag -33
COc1ccc(C(CNC(=O)Cc2ccccc2F)N2CCCCC2)cc1 (centres undefined)	D3 antag inconclusive
Cc1ccc(NC(=O)Cc2ccc(Cl)cc2)cc1S(=O)(=O)N1CCCCCC1	none
Cc1cc(C)c(C#N)c(SCCN2CCOCC2)n1	D1 antag -31.2
Cc1ccc(OCCOCCNC(C)C)c(Br)c1	D3 antag -75
Cc1ccc(S(=O)(=O)N/N=C/c2cccc([N+](=O)[O-])c2)cc1	none
CSCCC(C(=O)Nc1c(C)cccc1C)N(C)CCc1ccccc1 (centres undefined)	none (no result: D1 antag, D1 ag, D1 PAM)
CN1C(=O)C2(c3ccccc31)N(c1cccc(F)c1)C(=O)CS2(=O)=O (centres undefined)	none (no result: D3 antag)
COc1ccccc1C(=O)Oc1ccc2c(c1)O/C(=C\c1ccncc1)C2=O	D1 ag 36
COC(=O)CN1C(=O)[C@H]2[C@@H](c3ccc(C)o3)N3C(=O)CN(CCO)C(=O)[C@@]3(Cc3ccccc3)[C@H]2C1=O	none
COc1ccc(CCC(=O)N2CCN(S(=O)(=O)c3cccc(Cl)c3)CC2)cc1	D1 antag -38.5
CN(C)C(CNC(=S)Nc1cccc(Cl)c1)c1ccccc1 (centres undefined)	D3 antag -69.9
O=C(CSCc1ccc(F)cc1)N1CCN(c2ccccc2F)CC1	D1 antag -57.8 (no result: D3 antag)
COc1cccc(-c2nnc(SCC(=O)Nc3cc(C)on3)o2)c1	D3 antag -65.3
O=C(COc1ccccc1)N(Cc1cccnc1)c1nc2c(F)cccc2s1	none (no result: D1 antag, D3 antag)
Cc1onc(-c2ccccc2)c1C(=O)Nc1ccc(S(=O)(=O)Nc2nccs2)cc1	D1 antag -40
C=CCNCCOCCOc1ccc(C)cc1Br	D3 antag inconclusive
CCN(CC)CCSc1nc2ccccc2n1Cc1ccccc1	D1 antag -39, D3 antag -54
N#C/C(=C\c1ccc(O)cc1)C(=O)NCc1ccccc1	none
C=C1CC[C@@H]2[C@](C)(CO)[C@H](O)CC[C@@]2(C)[C@@H]1C/C=C1/C(=O)OC[C@H]1O	none (no result: D1 antag, D1 ag, D3 antag, D1 PAM)
CC(=O)N1N=C(c2ccc(C)cc2)OC1c1ccc(Br)cc1 (centres undefined)	D1 antag -30
OCC1(CCc2ccccc2)CCCN(CCCc2ccccc2)C1 (centres undefined)	D3 antag -70.1
CC(O)[C@H]1CC[C@H]2[C@@H]3CC[C@H]4C[C@H](O)CC[C@]4(C)[C@H]3[C@H](O)C[C@]12C (some centres undefined)	D1 antag -50, D1 ag 72
CCC1Oc2ccccc2N(CC(=O)NCc2ccccc2)C1=O (centres undefined)	none (no result: D3 antag)
Cc1cccc(-n2ncc(C(=O)N3CCN(c4ccc(C)cc4C)CC3)c2C2CCN(C(=O)OC(C)(C)C)CC2)c1	none (no result: D3 antag)
Cc1cc(C)c(-n2nnnc2SCC(=O)c2cccs2)c(C)c1	D1 antag -42.3
Cc1nc2scc(C)n2c(=O)c1S(=O)(=O)Nc1ccc(F)cc1	none
COc1ccc(-c2cc(C(F)(F)F)c3c(n2)sc2c(O)cc(=O)[nH]c23)c(OC)c1	D1 ag 41.6
c1ccc(-c2cc(CSc3nc4ccccc4[nH]3)on2)cc1	D1 antag -31
Cc1csc(SCC(=O)Nc2cc(S(=O)(=O)N(C)C)ccc2C)n1	none
O=C(O)CN1CCN(Cc2ccccc2F)C1=O	none
CC(C)C(c1nnnn1C(C)(C)C)N1CCOCC1 (centres undefined)	D3 antag -61.0
COc1ccccc1CN1CCN(C(=O)c2ccco2)CC1	D3 ag 32
O=C(CCS(=O)(=O)c1cc2c(cc1Cl)NC(=O)CO2)NCCc1ccccc1	none
COC1[C@@H](O[C@@H]2O[C@H](C)[C@@H](O[C@H]3C[C@@](C)(O)[C@H](OC(=O)CC(C)C)[C@H](C)O3)[C@H](N(C)C)[C@H]2O)[C@@H](CC=O)C[C@@H](C)[C@@H](O)/C=C/C=C/C[C@@H](C)OC(=O)C[C@H]1OC(C)=O (some centres undefined)	none (no result: D1 antag, D1 ag, D3 antag, D1 PAM)
CC(=O)c1cccc(NC(=O)C2(C)Cc3c(-c4ccccc4)ccnc3O2)c1 (centres undefined)	none (no result: D1 antag, D1 ag, D1 PAM)
COC(=O)C[C@H]1CC[C@H](NC(=O)c2ccc(F)cc2)[C@@H](CO)O1	none (no result: D1 antag, D1 ag, D1 PAM)
Cc1ccc(NC(=O)c2cc3ccccc3oc2=N)cc1	none
CCS(=O)(=O)c1ncc(Cl)c(C(=O)Nc2ccc(C)cc2)n1	D3 antag -130.4
CCCc1cc(NCCOCCO)n2c(nc3ccccc32)c1C#N	D3 antag -57 (no result: D1 antag, D1 ag, D1 PAM)
COc1ccc(Cn2c(CCC(=O)Nc3cc(OC)c(OC)c(OC)c3)nc3cccnc32)cc1	D1 antag -47.2 (no result: D3 antag)
COC(=O)[C@H](C(C)C)N(Cc1ccccc1)S(=O)(=O)CCN1CCN(c2ccccc2)CC1	D3 antag inconclusive (no result: D1 antag, D1 ag, D1 PAM)
O=C(NCCCc1ccccc1)c1ccccc1	D1 antag -41.1
CCCc1c(-c2ccc(F)cc2)ncn1Cc1ccccc1OC	none (no result: D1 antag, D1 ag, D1 PAM)
Cc1cc(CNC(=O)c2cc(COc3ccc(F)c(F)c3)on2)nn1C	none
COc1ccc(NC(=O)Cn2nnc(C(=O)NCc3ccccc3Cl)c2N)cc1Cl	none (no result: D3 antag)
CC(=O)c1cc(C#N)c(N2CCCC2)nc1C	D1 antag -36
CCOC(=O)c1c(O)c2c(n(Cc3ccco3)c1=O)CCCC2	D3 ag 44
O=C(NC1CCCCC1)OC1CC2CC1[C@H]1CCCCN1C2=O (some centres undefined)	none (no result: D1 antag, D1 ag, D1 PAM)
CCOC(=O)Cc1ccc(Nc2nc(NC)nc3ccsc23)cc1	D3 antag -78 (no result: D1 antag, D1 ag, D1 PAM)
OC[C@@H]1CN(Cc2ccc(-c3ccccc3)cc2)C[C@H](n2cnc3c(N4CCOCC4)ncnc32)O1	none (no result: D1 antag, D1 ag, D1 PAM)
COC(=O)c1ccc(NS(=O)(=O)c2ccc3[nH]c(=O)oc3c2)cc1	D1 antag -30.2
Cc1ccc(N2CCN(CC(O)COc3ccc([N+](=O)[O-])cc3)CC2)cc1 (centres undefined)	none
COc1ccc(N2CCN(C(=O)c3cccn4c(=O)c5ccc(Cl)cc5nc34)CC2)cc1	none (no result: D3 antag)
COC(=O)c1ccc(C(=O)OC)c(NC(=O)CSCc2ccc(Br)cc2)c1	D1 antag -42.3, D1 ag 33.0
O=C(CS(=O)Cc1ccco1)NC/C=C\COc1cc(CN2CCCCC2)ccn1 (centres undefined)	none (no result: D1 antag, D1 ag, D3 antag, D1 PAM)
CCc1nn(CC(=O)NCc2ccccc2)c(=O)c2cccn12	none (no result: D3 antag)
Cc1ccc([N+](=O)[O-])cc1NC(=O)Nc1cccc(F)c1	D1 antag -51
COc1ccc(NC(=O)Cc2ccccc2)cn1	none
CC1CCN(CCCNC(=O)c2cc3c(s2)-c2ccccc2OC3)CC1	D3 antag -83
CN1CCN(CCCC(=O)c2ccc(C3CCCC3)cc2)CC1	D3 antag -55
Clc1cccc(CN2CCc3c([nH]c4ccccc34)C2)c1Cl	none
Nc1ccc2c(c1)C(=O)Cc1ccccc1S2	none

Compound activity: PubChem BioAssay, National Center for Advancing Translational Sciences (NCATS)
